# Measurements published in publication PMC11006913.
# Numbering of substitutions follows the chain as printed.
# Experiments:
# Assay in all cases: PBM; 200 nM protein, PBS
# Conditions in all cases: dsDNA, one strand shown
# VENTX [1] = molecular target: T1, VENTX (Homo sapiens, UniProt O95231 78-163, R121Q)
# T1 sequence: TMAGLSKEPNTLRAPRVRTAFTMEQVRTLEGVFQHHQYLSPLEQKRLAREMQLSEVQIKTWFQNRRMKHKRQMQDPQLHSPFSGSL
# ALX4 = ALX4 (Homo sapiens, UniProt Q9H161 200-286)
# PAX4 [2] = molecular target: T2, PAX4 (Homo sapiens, UniProt O43316 9-242, R200K)
# T2 sequence: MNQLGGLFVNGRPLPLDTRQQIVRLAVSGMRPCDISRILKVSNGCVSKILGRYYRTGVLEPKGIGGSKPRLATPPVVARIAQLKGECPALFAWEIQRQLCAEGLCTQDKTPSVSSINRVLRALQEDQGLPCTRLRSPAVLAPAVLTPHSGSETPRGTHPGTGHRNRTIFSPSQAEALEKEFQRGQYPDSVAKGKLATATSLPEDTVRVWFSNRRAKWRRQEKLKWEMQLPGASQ
# PRRX1 [3] = molecular target: PRRX1 (Homo sapiens, UniProt P54821 80-166, F113S)
# VENTX [4] = molecular target: T3, VENTX (Homo sapiens, UniProt O95231 78-163, Y115F)
# T3 sequence: T1 sequence with Y38F, Q44R
# HOXA2 [5] = molecular target: HOXA2 (Homo sapiens, UniProt O43364 129-215, R185T)
# PAX4 [6] = molecular target: T4, PAX4 (Homo sapiens, UniProt O43316 9-242, R200Q)
# T4 sequence: T2 sequence with K192Q
# HOXA2 [7] = molecular target: HOXA2 (Homo sapiens, UniProt O43364 129-215, R185K)
# PAX4 [8] = molecular target: T5, PAX4 (Homo sapiens, UniProt O43316 9-242, F177V)
# T5 sequence: T2 sequence with F169V, K192R
# MSX2 [9] = molecular target: MSX2 (Homo sapiens, UniProt P35548 130-214)
# PAX4 [10] = molecular target: T6, PAX4 (Homo sapiens, UniProt O43316 9-242, F177Y)
# T6 sequence: T2 sequence with F169Y, K192R
# MSX2 [11] = molecular target: MSX2 (Homo sapiens, UniProt P35548 130-214, F161Y)
# VAX1 [12] = molecular target: VAX1 (Homo sapiens, UniProt Q5SQQ9 86-172, T142I)
# HOXA4 [13] = molecular target: HOXA4 (Homo sapiens, UniProt Q00056 201-287, W262F)
# PRRX1 [14] = molecular target: PRRX1 (Homo sapiens, UniProt P54821 80-166)
# VAX1 [15] = molecular target: VAX1 (Homo sapiens, UniProt Q5SQQ9 86-172, K157R)
# HOXA4 [16] = molecular target: HOXA4 (Homo sapiens, UniProt Q00056 201-287, R217L)
# HOXA4 (Homo sapiens, UniProt Q00056 201-287, R217L), sequence (Q00056 201-287 R217L): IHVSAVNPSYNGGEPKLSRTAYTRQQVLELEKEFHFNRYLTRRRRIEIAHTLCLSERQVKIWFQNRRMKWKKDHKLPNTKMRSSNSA
# PRRX1 (Homo sapiens, UniProt P54821 80-166), sequence (P54821 80-166): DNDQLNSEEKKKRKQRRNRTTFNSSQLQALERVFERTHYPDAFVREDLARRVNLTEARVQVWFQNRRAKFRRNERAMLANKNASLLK
# HOXA4 (Homo sapiens, UniProt Q00056 201-287, W262F), sequence (Q00056 201-287 W262F): as the sequence (Q00056 201-287 R217L) above, with L17R, W62F counted along it
# HOXA2 (Homo sapiens, UniProt O43364 129-215, R185T), sequence (O43364 129-215 R185T): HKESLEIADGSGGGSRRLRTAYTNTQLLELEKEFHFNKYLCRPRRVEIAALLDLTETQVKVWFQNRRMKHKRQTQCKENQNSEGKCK
# VAX1 (Homo sapiens, UniProt Q5SQQ9 86-172, T142I), sequence (Q5SQQ9 86-172 T142I): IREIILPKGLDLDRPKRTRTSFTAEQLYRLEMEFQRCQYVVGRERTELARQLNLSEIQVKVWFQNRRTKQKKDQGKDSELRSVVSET
# ALX4, sequence (Q9H161 200-286): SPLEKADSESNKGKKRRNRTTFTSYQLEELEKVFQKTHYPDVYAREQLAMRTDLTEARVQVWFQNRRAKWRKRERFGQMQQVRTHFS
# VAX1 (Homo sapiens, UniProt Q5SQQ9 86-172, K157R), sequence (Q5SQQ9 86-172 K157R): as the sequence (Q5SQQ9 86-172 T142I) above, with I57T, K72R counted along it
# PRRX1 (Homo sapiens, UniProt P54821 80-166, F113S), sequence (P54821 80-166 F113S): as the sequence (P54821 80-166) above, with F34S counted along it
# MSX2 (Homo sapiens, UniProt P35548 130-214), sequence (P35548 130-214): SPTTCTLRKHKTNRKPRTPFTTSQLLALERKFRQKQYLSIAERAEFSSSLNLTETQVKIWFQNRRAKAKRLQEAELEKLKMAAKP
# MSX2 (Homo sapiens, UniProt P35548 130-214, F161Y), sequence (P35548 130-214 F161Y): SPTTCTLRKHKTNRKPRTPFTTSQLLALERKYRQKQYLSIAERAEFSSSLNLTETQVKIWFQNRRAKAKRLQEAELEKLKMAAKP
# HOXA2 (Homo sapiens, UniProt O43364 129-215, R185K), sequence (O43364 129-215 R185K): as the sequence (O43364 129-215 R185T) above, with T57K counted along it
sequence,measurement,setting,value
AATTAGTG,binding signal,VENTX [1],"11.9 upbm affinity estimate (log intensity, higher = more binding, comparable within an allelic series)"
same,binding signal,ALX4,"13.9 upbm affinity estimate (log intensity, higher = more binding, comparable within an allelic series)"
same,binding signal,PAX4 [2],"11.8 upbm affinity estimate (log intensity, higher = more binding, comparable within an allelic series)"
same,binding signal,PRRX1 [3],"11.2 upbm affinity estimate (log intensity, higher = more binding, comparable within an allelic series)"
same,binding signal,VENTX [4],"11.7 upbm affinity estimate (log intensity, higher = more binding, comparable within an allelic series)"
same,binding signal,HOXA2 [5],"12.8 upbm affinity estimate (log intensity, higher = more binding, comparable within an allelic series)"
same,binding signal,PAX4 [6],"12.3 upbm affinity estimate (log intensity, higher = more binding, comparable within an allelic series)"
same,binding signal,HOXA2 [7],"13.1 upbm affinity estimate (log intensity, higher = more binding, comparable within an allelic series)"
same,binding signal,PAX4 [8],"10.6 upbm affinity estimate (log intensity, higher = more binding, comparable within an allelic series)"
same,binding signal,MSX2 [9],"13.5 upbm affinity estimate (log intensity, higher = more binding, comparable within an allelic series)"
same,binding signal,PAX4 [10],"11.1 upbm affinity estimate (log intensity, higher = more binding, comparable within an allelic series)"
same,binding signal,MSX2 [11],"13.2 upbm affinity estimate (log intensity, higher = more binding, comparable within an allelic series)"
same,binding signal,VAX1 [12],"12.6 upbm affinity estimate (log intensity, higher = more binding, comparable within an allelic series)"
same,binding signal,HOXA4 [13],"11.6 upbm affinity estimate (log intensity, higher = more binding, comparable within an allelic series)"
same,binding signal,PRRX1 [14],"13.3 upbm affinity estimate (log intensity, higher = more binding, comparable within an allelic series)"
same,binding signal,VAX1 [15],"12.8 upbm affinity estimate (log intensity, higher = more binding, comparable within an allelic series)"
CAAATTAA,binding signal,ALX4,"13.7 upbm affinity estimate (log intensity, higher = more binding, comparable within an allelic series)"
same,binding signal,PAX4 [2],"11.8 upbm affinity estimate (log intensity, higher = more binding, comparable within an allelic series)"
same,binding signal,PRRX1 [3],"11 upbm affinity estimate (log intensity, higher = more binding, comparable within an allelic series)"
same,binding signal,PAX4 [6],"12.2 upbm affinity estimate (log intensity, higher = more binding, comparable within an allelic series)"
same,binding signal,PAX4 [8],"10.5 upbm affinity estimate (log intensity, higher = more binding, comparable within an allelic series)"
same,binding signal,PAX4 [10],"11.1 upbm affinity estimate (log intensity, higher = more binding, comparable within an allelic series)"
same,binding signal,PRRX1 [14],"13.2 upbm affinity estimate (log intensity, higher = more binding, comparable within an allelic series)"
AATTAACG,binding signal,VENTX [1],"11.7 upbm affinity estimate (log intensity, higher = more binding, comparable within an allelic series)"
same,binding signal,ALX4,"13.9 upbm affinity estimate (log intensity, higher = more binding, comparable within an allelic series)"
same,binding signal,PAX4 [2],"11.6 upbm affinity estimate (log intensity, higher = more binding, comparable within an allelic series)"
same,binding signal,PRRX1 [3],"11.1 upbm affinity estimate (log intensity, higher = more binding, comparable within an allelic series)"
same,binding signal,VENTX [4],"11.5 upbm affinity estimate (log intensity, higher = more binding, comparable within an allelic series)"
same,binding signal,HOXA4 [16],"12.1 upbm affinity estimate (log intensity, higher = more binding, comparable within an allelic series)"
same,binding signal,PAX4 [6],"12 upbm affinity estimate (log intensity, higher = more binding, comparable within an allelic series)"
same,binding signal,PAX4 [8],"10.6 upbm affinity estimate (log intensity, higher = more binding, comparable within an allelic series)"
same,binding signal,PAX4 [10],"11 upbm affinity estimate (log intensity, higher = more binding, comparable within an allelic series)"
same,binding signal,HOXA4 [13],"11.6 upbm affinity estimate (log intensity, higher = more binding, comparable within an allelic series)"
same,binding signal,PRRX1 [14],"13.3 upbm affinity estimate (log intensity, higher = more binding, comparable within an allelic series)"
CAATTAGG,binding signal,VENTX [1],"12 upbm affinity estimate (log intensity, higher = more binding, comparable within an allelic series)"
same,binding signal,VENTX [4],"11.7 upbm affinity estimate (log intensity, higher = more binding, comparable within an allelic series)"
same,binding signal,HOXA2 [5],"12.9 upbm affinity estimate (log intensity, higher = more binding, comparable within an allelic series)"
same,binding signal,HOXA2 [7],"13 upbm affinity estimate (log intensity, higher = more binding, comparable within an allelic series)"
same,binding signal,MSX2 [9],"13.8 upbm affinity estimate (log intensity, higher = more binding, comparable within an allelic series)"
same,binding signal,MSX2 [11],"13.4 upbm affinity estimate (log intensity, higher = more binding, comparable within an allelic series)"
same,binding signal,VAX1 [12],"12.8 upbm affinity estimate (log intensity, higher = more binding, comparable within an allelic series)"
same,binding signal,VAX1 [15],"12.7 upbm affinity estimate (log intensity, higher = more binding, comparable within an allelic series)"
CCGAGCGG,binding signal,HOXA4 [16],"9.78 upbm affinity estimate (log intensity, higher = more binding, comparable within an allelic series)"
same,binding signal,HOXA4 [13],"9.89 upbm affinity estimate (log intensity, higher = more binding, comparable within an allelic series)"
CCCAATTA,binding signal,VENTX [1],"11.7 upbm affinity estimate (log intensity, higher = more binding, comparable within an allelic series)"
same,binding signal,ALX4,"13.9 upbm affinity estimate (log intensity, higher = more binding, comparable within an allelic series)"
same,binding signal,PAX4 [2],"11.6 upbm affinity estimate (log intensity, higher = more binding, comparable within an allelic series)"
same,binding signal,PRRX1 [3],"11.3 upbm affinity estimate (log intensity, higher = more binding, comparable within an allelic series)"
same,binding signal,VENTX [4],"11.5 upbm affinity estimate (log intensity, higher = more binding, comparable within an allelic series)"
same,binding signal,HOXA2 [5],"12.5 upbm affinity estimate (log intensity, higher = more binding, comparable within an allelic series)"
same,binding signal,PAX4 [6],"11.9 upbm affinity estimate (log intensity, higher = more binding, comparable within an allelic series)"
same,binding signal,PAX4 [8],"10.4 upbm affinity estimate (log intensity, higher = more binding, comparable within an allelic series)"
same,binding signal,MSX2 [9],"14 upbm affinity estimate (log intensity, higher = more binding, comparable within an allelic series)"
same,binding signal,PAX4 [10],"10.8 upbm affinity estimate (log intensity, higher = more binding, comparable within an allelic series)"
same,binding signal,MSX2 [11],"13.7 upbm affinity estimate (log intensity, higher = more binding, comparable within an allelic series)"
same,binding signal,VAX1 [12],"12.3 upbm affinity estimate (log intensity, higher = more binding, comparable within an allelic series)"
same,binding signal,PRRX1 [14],"13.4 upbm affinity estimate (log intensity, higher = more binding, comparable within an allelic series)"
same,binding signal,VAX1 [15],"12.6 upbm affinity estimate (log intensity, higher = more binding, comparable within an allelic series)"
AACTAATT,binding signal,ALX4,"13.7 upbm affinity estimate (log intensity, higher = more binding, comparable within an allelic series)"
same,binding signal,PRRX1 [3],"11.1 upbm affinity estimate (log intensity, higher = more binding, comparable within an allelic series)"
same,binding signal,MSX2 [9],"13.3 upbm affinity estimate (log intensity, higher = more binding, comparable within an allelic series)"
same,binding signal,MSX2 [11],"12.9 upbm affinity estimate (log intensity, higher = more binding, comparable within an allelic series)"
same,binding signal,PRRX1 [14],"13.3 upbm affinity estimate (log intensity, higher = more binding, comparable within an allelic series)"
CAATTAGA,binding signal,VENTX [1],"11.8 upbm affinity estimate (log intensity, higher = more binding, comparable within an allelic series)"
same,binding signal,ALX4,"13.8 upbm affinity estimate (log intensity, higher = more binding, comparable within an allelic series)"
same,binding signal,PRRX1 [3],"10.9 upbm affinity estimate (log intensity, higher = more binding, comparable within an allelic series)"
same,binding signal,HOXA2 [5],"12.5 upbm affinity estimate (log intensity, higher = more binding, comparable within an allelic series)"
same,binding signal,MSX2 [9],"13.8 upbm affinity estimate (log intensity, higher = more binding, comparable within an allelic series)"
same,binding signal,MSX2 [11],"13.4 upbm affinity estimate (log intensity, higher = more binding, comparable within an allelic series)"
same,binding signal,VAX1 [12],"12.2 upbm affinity estimate (log intensity, higher = more binding, comparable within an allelic series)"
same,binding signal,PRRX1 [14],"13.2 upbm affinity estimate (log intensity, higher = more binding, comparable within an allelic series)"
same,binding signal,VAX1 [15],"12.3 upbm affinity estimate (log intensity, higher = more binding, comparable within an allelic series)"
AATTAAGG,binding signal,ALX4,"13.6 upbm affinity estimate (log intensity, higher = more binding, comparable within an allelic series)"
AATTAGAT,binding signal,ALX4,"13.7 upbm affinity estimate (log intensity, higher = more binding, comparable within an allelic series)"
same,binding signal,PAX4 [2],"11.7 upbm affinity estimate (log intensity, higher = more binding, comparable within an allelic series)"
same,binding signal,PRRX1 [3],"11.1 upbm affinity estimate (log intensity, higher = more binding, comparable within an allelic series)"
same,binding signal,PAX4 [6],"12 upbm affinity estimate (log intensity, higher = more binding, comparable within an allelic series)"
same,binding signal,PAX4 [8],"10.6 upbm affinity estimate (log intensity, higher = more binding, comparable within an allelic series)"
same,binding signal,PAX4 [10],"10.9 upbm affinity estimate (log intensity, higher = more binding, comparable within an allelic series)"
same,binding signal,PRRX1 [14],"13.3 upbm affinity estimate (log intensity, higher = more binding, comparable within an allelic series)"
